Test results as given in PubChem BioAssay AID1159580 (chemical genetic matrix, 2015).
Values joined by “and” are separate entries in the source; they are usually repeats but may differ in a detail not shown here. Equal values may be shown once. Screen size: about 5,500 compounds; about 2,000 (36%) were called active. About 18% were inconclusive and are not listed. No stated cut-off is given here; in the data, active means normalized growth mostly below about 0.91 (no sharp cut-off); inconclusive means no clear call, values can overlap the other calls; inactive means mostly above about 0.92. Some of the results follow.

Assay: chemical genetic growth profiling, strain panel (AID 1159580);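 further: tested at 20 µM; growth read once vehicle control cultures reached saturation at 30 °C; 1 = growth at the plate median or of vehicle wells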
Conditions: S. cerevisiae deletion strains, growth OD

Measured: normalized growth

CC1(C)CC[C@]2(C)CC[C@]3(C)C(=CCC4[C@@]5(C)CC[C@H](O)C(C)(C)C5CC[C@]43C)C2C1 (stereo partly specified)
inactive: locus YAL021C, strain ccr4, stronger effect = lower value 0.992 | locus YAL026C, strain drs2, stronger effect = lower value 1 | locus YAL030W, strain snc1, stronger effect = lower value 0.988 | locus YBL061C, strain skt5, stronger effect = lower value 0.986 | locus YBR009C, strain hhf1, stronger effect = lower value 1.02 | locus YBR021W, strain FUR4, stronger effect = lower value 1.07 | locus YBR023C, strain chs3, stronger effect = lower value 0.975 | locus YBR171W, strain sec66, stronger effect = lower value 0.993 | locus YBR229C, strain ROT2, stronger effect = lower value 1.01 | locus YBR231C, strain swc5, stronger effect = lower value 1 | locus YBR279W, strain paf1, stronger effect = lower value 0.991 | locus YCL011C, strain gbp2, stronger effect = lower value 0.985 | locus YCL016C, strain dcc1, stronger effect = lower value 0.99 | locus YCL029C, strain bik1, stronger effect = lower value 0.999 | locus YCL061C, strain MRC1, stronger effect = lower value 1 | locus YCL069W, strain vba3, stronger effect = lower value 0.995 | locus YCR088W, strain abp1, stronger effect = lower value 0.999 | locus YDL005C, strain med2, stronger effect = lower value 1.01 | locus YDL035C, strain GPR1, stronger effect = lower value 1.02 | locus YDL040C, strain nat1, stronger effect = lower value 1 | locus YDL074C, strain BRE1, stronger effect = lower value 1.02 | locus YDL101C, strain DUN1, stronger effect = lower value 0.997 | locus YDL185W, strain tfp1, stronger effect = lower value 0.954 | locus YDL192W, strain arf1, stronger effect = lower value 0.99 | locus YDR001C, strain nth1, stronger effect = lower value 0.994 | locus YDR069C, strain doa4, stronger effect = lower value 0.978 | locus YDR101C, strain arx1, stronger effect = lower value 1 | locus YDR137W, strain rgp1, stronger effect = lower value 1.01 | locus YDR150W, strain NUM1, stronger effect = lower value 1 | locus YDR159W, strain sac3, stronger effect = lower value 1.02 | locus YDR162C, strain NBP2, stronger effect = lower value 1.04 | locus YDR195W, strain ref2 0.965 | locus YDR297W, strain sur2, stronger effect = lower value 0.972 | locus YDR318W, strain mcm21, stronger effect = lower value 0.985 | locus YDR334W, strain swr1, stronger effect = lower value 0.996 | locus YDR335W, strain msn5, stronger effect = lower value 1 | locus YDR388W, stronger effect = lower value 0.988 | locus YDR392W, strain spt3, stronger effect = lower value 1.01 | locus YDR502C, strain sam2, stronger effect = lower value 0.986 | locus YEL003W, strain gim4, stronger effect = lower value 0.993 | locus YEL037C, strain rad23, stronger effect = lower value 0.998 | locus YEL061C, strain CIN8 (second series), stronger effect = lower value 0.987 | locus YER015W, strain faa2, stronger effect = lower value 0.988 | locus YER016W, strain bim1, stronger effect = lower value 0.995 | locus YER110C, stronger effect = lower value 0.987 | locus YER111C, strain swi4, stronger effect = lower value 0.994 | locus YER155C, strain BEM2 (second series), stronger effect = lower value 0.982 | locus YER155C, strain BEM2, stronger effect = lower value 1 | locus YER167W, strain BCK2, stronger effect = lower value 0.992 | locus YFR010W, strain ubp6, stronger effect = lower value 1.01 | locus YGL078C, strain dbp3, stronger effect = lower value 0.955 | locus YGL086W, strain mad1, stronger effect = lower value 0.987 | locus YGL167C, strain pmr1, stronger effect = lower value 0.994 | locus YGL173C, strain kem1, stronger effect = lower value 0.998 | locus YGL227W, strain vid30, stronger effect = lower value 0.986 | locus YGL240W, strain doc1, stronger effect = lower value 0.983 | locus YGL248W, strain PDE1, stronger effect = lower value 1.01 | locus YGL253W, strain hxk2, stronger effect = lower value 0.993 | locus YGR078C, strain PAC10, stronger effect = lower value 1 | locus YGR135W, strain pre9, stronger effect = lower value 0.963 | locus YGR229C, strain SMI1, stronger effect = lower value 0.989 | locus YGR252W, strain gcn5, stronger effect = lower value 1.04 | locus YHR013C, strain ard1, stronger effect = lower value 0.986 | locus YHR027C, strain rpn1, stronger effect = lower value 0.977 | locus YHR030C, strain SLT2, stronger effect = lower value 1.07 | locus YHR079C, strain IRE1 (second series), stronger effect = lower value 0.989 | locus YHR079C, strain IRE1, stronger effect = lower value 1.03 | locus YHR094C, strain hxt1, stronger effect = lower value 0.997 | locus YHR129C, strain ARP1, stronger effect = lower value 1.01 | locus YHR142W, strain chs7, stronger effect = lower value 1.04 | locus YHR200W, strain rpn10, stronger effect = lower value 0.996 | locus YIL066C, strain RNR3, stronger effect = lower value 1.02 | locus YIL073C, strain SPO22, stronger effect = lower value 0.964 | locus YIL125W, strain kgd1, stronger effect = lower value 0.947 | locus YIR030C, strain dcg1, stronger effect = lower value 0.985 | locus YJL092W, strain hpr5, stronger effect = lower value 1.01 | locus YJL095W, strain BCK1 (second series), stronger effect = lower value 0.991 | locus YJL095W, strain BCK1, stronger effect = lower value 0.995 and 1.03 | locus YJL115W, strain asf1, stronger effect = lower value 0.985 | locus YJL129C, strain trk1, stronger effect = lower value 1.02 | locus YJL134W, strain LCB3, stronger effect = lower value 0.998 | locus YJL154C, strain vps35, stronger effect = lower value 0.99 | locus YJL164C, strain tpk1, stronger effect = lower value 0.999 | locus YJL166W, strain qcr8, stronger effect = lower value 0.997 | locus YJL168C, strain set2, stronger effect = lower value 0.989 | locus YJL187C, strain SWE1 (second series), stronger effect = lower value 0.997
